Reference: PubChem BioAssay (NCI)
About 83,000 compounds went through this panel and 20% of them were active in at least one assay; those are over-represented in the sample as a whole.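 In brief: 96-well plates, 48 h treatment, single concentration, percent growth endpoint.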 Values without a mark were called inactive. The source made the active and inactive calls. How the source made its calls: active means growth percent below 10; inactive means the rest.

What was measured:
Assay in all cases: NCI-60 one-dose screen, 48 h (100 = growth as untreated, 0 = no growth, -100 = all killed)
Conditions in all cases: 10 µM
HT29 colon = tested on: HT29 colon
SNB-75 CNS = tested on: SNB-75 CNS
SNB-19 CNS = tested on: SNB-19 CNS
U251 CNS = tested on: U251 CNS
PC-3 prostate = tested on: PC-3 prostate
SK-MEL-5 melanoma = tested on: SK-MEL-5 melanoma
UACC-62 melanoma = tested on: UACC-62 melanoma
LOX IMVI melanoma = tested on: LOX IMVI melanoma
SK-MEL-28 melanoma = tested on: SK-MEL-28 melanoma
EKVX NSCLC = tested on: EKVX NSCLC
SN12C renal = tested on: SN12C renal
UO-31 renal = tested on: UO-31 renal
TK-10 renal = tested on: TK-10 renal
ACHN renal = tested on: ACHN renal
CAKI-1 renal = tested on: CAKI-1 renal
A498 renal = tested on: A498 renal
MOLT-4 leukemia = tested on: MOLT-4 leukemia
SR leukemia = tested on: SR leukemia
CCRF-CEM leukemia = tested on: CCRF-CEM leukemia
SK-MEL-2 melanoma = tested on: SK-MEL-2 melanoma

| Compound | growth (HT29 colon) | growth (SNB-75 CNS) | growth (SNB-19 CNS) [%] | growth (U251 CNS) | growth (PC-3 prostate) | growth (SK-MEL-5 melanoma) | growth (UACC-62 melanoma) | growth (LOX IMVI melanoma) | growth (SK-MEL-28 melanoma) | growth (EKVX NSCLC) [%] | growth (SN12C renal) [%] | growth (UO-31 renal) | growth (TK-10 renal) | growth (ACHN renal) | growth (CAKI-1 renal) | growth (A498 renal) | growth (MOLT-4 leukemia) | growth (SR leukemia) | growth (CCRF-CEM leukemia) | growth (SK-MEL-2 melanoma) [%] |
| --- | --- | --- | --- | --- | --- | --- | --- | --- | --- | --- | --- | --- | --- | --- | --- | --- | --- | --- | --- | --- |
| COc1cc2nc(Nc3cccc(C(=O)O)c3)nc(N)c2cc1OC | 103% | 94.6% | 102 | 99% | 90.4% | 99.7% | 90.2% | 96.3% | 103% | 95.2 | 95.4 | 78.3% | 108% | 93.9% | 93.7% | 117% | 12.8% | 105% |  |  |
| COc1ccc(-c2nn(-c3cccc(NC(=O)c4cccc(C(F)(F)F)c4)c3)cc2-c2ccncc2)cc1Cl | 8.18% (active) | 6.59% (active) | 79.6 | -3.25% (active) | 14% | 23.7% | 38.2% | 28.6% | 40.6% |  | 45.3 | 13.9% | 41% | 36.8% | 11.3% | -11.9% (active) | 24% | 4.46% (active) | 7.1% (active) |  |
| O=C(CC(NC(=O)OCc1ccccc1)C(=O)OCc1ccccc1)OCc1ccccc1 (centres undefined) | 98.6% | 113% | 109 | 90.4% | 93.8% | 94.1% | 97.2% | 101% | 108% | 95.7 | 102 | 103% | 97.6% | 104% | 99.3% | 68.1% | 115% | 99.3% |  |  |
| COc1ccc(-c2nn(-c3cccc(NC(=O)c4cc(C(F)(F)F)cc(C(F)(F)F)c4)c3)cc2-c2ccncc2)cc1Cl | 61% | 60.9% | 90.8 | 54.7% | 40.7% | 62.9% | 73.6% | 80.3% | 67.3% |  | 78.1 | 43% | 85.5% | 66.2% | 50.1% | 39.7% | 69.5% | 36.3% | 64.4% |  |
| CCOC(=O)CCC(NC(=O)c1ccc(N)cc1)C(=O)OCC (centres undefined) | 99.4% | 113% | 109 | 105% | 89.8% | 105% | 103% | 100% | 105% | 121 | 103 | 76.9% | 102% | 95.3% | 123% | 112% | 114% | 121% |  |  |
| O=C(Nc1cccc(-n2cc(-c3ccncc3)c(-c3ccc(O)c(Cl)c3)n2)c1)Nc1ccc(Cl)c(Cl)c1 | 37.8% | 7.7% (active) | 38.2 | -70.9% (active) | -7.87% (active) | -47% (active) | -43% (active) | -34.4% (active) | -21.5% (active) |  | 17 | -11.3% (active) | 16.7% | 9.03% (active) | -21.1% (active) | 23.2% | -10% (active) | -0.568% (active) | 0.782% (active) |  |
| CN(C)CCN=c1nc2c(c(N)n1-c1ccccc1)c(=S)n(-c1ccccc1)c(=S)n2-c1ccccc1 | -35.7% (active) | 79% | 26.1 | 2.1% (active) | 31% | -98.8% (active) | -90.3% (active) | -61.4% (active) | -100% (active) | 39.8 | 52.3 | 3.1% (active) | 47.7% | 28.3% |  |  | 3.92% (active) | 34.7% | -8.26% (active) |  |
| CSc1nc(=O)n(Cc2ccc(F)cc2)c(=O)n1Cc1ccc(C)cc1 | 101% | 74.9% | 100 | 94.7% | 88.5% | 107% | 93.5% | 90.9% | 108% |  | 96.3 | 80.1% |  | 101% | 84.9% | 106% | 92.4% | 84.4% | 98.5% | 108 |
| O=[N+]([O-])c1cccc(-c2ncc(-c3ccc(Cl)cc3Cl)[nH]2)c1 | -65.2% (active) | 90.6% | 96.7 | -100% (active) | -82.6% (active) | 94.7% | 63.4% | -100% (active) | 92.8% | 91.5 | 80.9 | 60.4% | 20.1% | -2.82% (active) | 100% | 104% | 22.1% | -36.6% (active) |  |  |
| O=C(Nc1ccccc1)Nc1cccc(-n2cc(-c3ccncc3)c(-c3ccc(O)c(Cl)c3)n2)c1 | 64.7% | 48.3% | 77.2 | -9.56% (active) | 31.3% | 42.8% | 43.8% | 47.7% | 43.6% |  | 59.1 | 26.9% | 88.8% | 43.1% | 30.1% | 82.5% | 38.3% | 11.9% | 29.9% |  |
| CN(C)C(=S)N/N=C\C=N/NC(=S)N(C)C | 13.5% | 64% | 90.3 | 42.8% | -18.4% (active) | 64.8% | 73.2% | 43.9% |  | 38.8 | 88.4 | 31.7% | 96.5% | 80% | 74.1% | 89% | 10% | 35.4% | 22.6% | 85 |
| COc1ccc2nc3cc(Cl)ccc3c(NCCNCC(C)O)c2c1 (centres undefined) | -37.7% (active) | 63.7% | 34 | -8.32% (active) | 28.1% | 81% | 54.1% | 14.5% |  | 38.1 | 27.3 | 32.4% | -15.6% (active) | 22.6% | 47.6% | 37% | 11.7% | 2.01% (active) | 19.3% | 31.1 |
| Nc1ccc2cc(S(=O)(=O)O)cc(O)c2c1N=Nc1ccc(F)cc1 | 107% | 123% | 104 | 115% | 91.5% | 108% | 96% | 93.5% |  | 107 | 112 | 51.3% | 123% | 99.7% | 108% | 129% | 99.8% |  | 106% | 101 |
| CCN(CC)CCSCCN(CC)CC | 104% | 96.3% | 106 | 91.7% | 96.5% | 99.6% | 102% | 99% | 103% |  | 101 | 97.1% | 103% | 99% | 98% |  | 105% | 98.5% | 91.9% |  |
| O=C(Nc1ccc(OS(=O)(=O)c2ccccc2)cc1)C12CC3CC(CC(C3)C1)C2 | -19.9% (active) | 56.4% | 71.8 | 34.6% | 23.6% | 32% | 57% | 40% | 75% |  | 63.5 | 44.6% | 68.6% | 78.5% | 54.7% | 14.4% | 39.5% | 11.2% | 40.2% |  |
| O=C(Nc1cccc(-n2cc(-c3ccncc3)c(-c3ccc(O)c(Cl)c3)n2)c1)c1cc(C(F)(F)F)cc(C(F)(F)F)c1 | 48.2% | 59.4% | 88.4 | 33.1% | 24.2% | 56.4% | 72.4% | 37.1% | 70.8% |  | 63.6 | 47.8% | 62% | 44.8% | 30.7% | 57.2% | 34.4% | 39.1% |  |  |
| Cc1nc2ccc(CN(C)c3ccc(C(=O)N[C@@H](CCC(=O)O)C(=O)O)s3)cc2c(=O)[nH]1 | 55.1% | 43.4% | 42.8 | 56.3% | 56.5% | 28.7% | 40.1% | 26.8% |  | 72.9 | 47.7 | 39.9% | 48.6% | 34.1% | 28.5% | 21.5% | 26.2% | 44.6% | 33.1% | 105 |
| CCN1CCCC1CNC(=O)c1ncc(-c2ccc(C(F)(F)F)cc2)c(NC2CCCCCC2)n1 (centres undefined) | 11.7% | 74.3% | 85.2 | 52.7% | 58.4% | 45.2% | 78.3% | 87.1% | 81.5% |  | 86.7 | 45% | 74.1% | 93.5% | 83% | 58.3% | 66.3% | -16.6% (active) | 63.3% |  |
